Tests used:
[1] = system: Vero E6 infected with SARS-CoV-2; assay: morphology score (similarity to uninfected cells); higher = more like uninfected cells; conditions: 24 h
[2] = system: Vero E6 infected with SARS-CoV-2; assay: SARS-CoV-2 infection rate relative to infected DMSO; higher = more infection, active = 60 or less; conditions: 24 h

Compound	morphology score [1]	SARS-CoV-2 infection rate [2]
CC(CNC(=O)c1cccnc1)NC(=O)c1cccnc1 (configuration not stated) [nicaraven] (10 µM)	-0.02	114% (inactive)
O=C1COc2c(CCNCCN(C(=O)CCNCCc3ccc(Cl)c(Cl)c3)C3CCCCC3)ccc(O)c2N1 (10 µM)	-0.232	100% (inactive)
Oc1ccc(-c2c(-c3ccccc3)nn3c(C(F)(F)F)cc(C(F)(F)F)nc23)cc1 (10 µM)	0.0465	104% (inactive)
COc1cc2c(c(OC)c1OC)-c1c(cc3c(c1OC)OCO3)C[C@H](C)[C@@](C)(O)C2 [schisandrol-B] (10 µM)	-0.0659	106% (inactive)
COC1(C2=NCCN2)COc2ccccc2O1 (configuration not stated) (10 µM)	0.0681	92.5% (inactive)
CC(=O)c1cnc2ccc(-c3cc(Cl)c(O)c(Cl)c3)nc2c1N[C@H]1CC[C@H](CN(C)C)CC1 (0.833333 µM)	0.294	96% (inactive)
c1ccc2[nH]c(-c3cscn3)nc2c1 [tiabendazole] (10 µM)	0.157	111% (inactive)
Cc1cc2c(F)c(Oc3ncnn4cc(OC[C@@H](C)OC(=O)[C@H](C)N)c(C)c34)ccc2[nH]1 [brivanib-alaninate] (10 µM)	0.385	106% (inactive)
CC(C)(C)NCC(O)COc1ccc(NC(=O)NC2CCCCC2)cc1 (configuration not stated) [talinolol] (10 µM)	0.0728	106% (inactive)
C[C@H]1O[C@@H](O[C@H]2[C@@H](O)C[C@H](O[C@H]3[C@@H](O)C[C@H](O[C@H]4CC[C@@]5(C)[C@H](CC[C@@H]6[C@@H]5C[C@@H](O)[C@]5(C)[C@@H](C7=CC(=O)OC7)CC[C@]65O)C4)O[C@@H]3C)O[C@@H]2C)C[C@H](O)[C@@H]1O [digoxin] (0.833333 µM)	-0.256	98% (inactive)
Nc1[nH]cnc2ncnc1-2 [adenine] (10 µM)	0.0482	102% (inactive)
COc1ccc(-n2c(SCCCN3C(=O)c4cccc5cccc(c45)C3=O)nnc2-c2ccncc2)cc1 (0.833333 µM)	0.102	108% (inactive)
N=C(N)NC(=O)Cc1c(Cl)cccc1Cl [guanfacine] (10 µM)	0.255	86% (inactive)
Cc1cccc(Cc2c[nH]cn2)c1C [detomidine] (10 µM)	-0.193	116% (inactive)
CCOC(=O)Nc1ccc(NCc2ccc(F)cc2)cc1N [Retigabine] (10 µM)	0.067	106% (inactive)
CC(=O)OCC(=O)[C@H]1CC[C@H]2[C@@H]3CC[C@H]4C[C@H](O)CC[C@]4(C)[C@H]3C(=O)C[C@]12C [alfadolone-acetate] (10 µM)	-0.231	116% (inactive)
c1ccc2sc(N3CCN(Cc4ccc5c(c4)OCO5)CC3)nc2c1 [2-[1-(4-piperonyl)piperazinyl]benzothiazole] (10 µM)	0.00324	102% (inactive)
Cc1c(N(C)C)c(=O)n(-c2ccccc2)n1C [amidopyrine] (10 µM)	-0.0419	110% (inactive)
COc1ccc(CNC(=O)c2sc3nc(C)cc(C)c3c2N)cc1 (10 µM)	-0.0124	104% (inactive)
Cc1cc(C)c(/C=C2\C(=O)Nc3ccccc32)[nH]1 [semaxanib] (10 µM)	0.208	96% (inactive)
CC1(C)CC[C@]2(C(=O)O)CC[C@]3(C)[C@H](C(=O)C=C4[C@@]5(C)C=C(C#N)C(=O)C(C)(C)[C@@H]5CC[C@]43C)[C@@H]2C1 [bardoxolone] (0.833333 µM)	0.164	104% (inactive)
O=C(Cn1ccnc1[N+](=O)[O-])NCCO [etanidazole] (10 µM)	0.0673	94.5% (inactive)
CCCCOc1ccc(OCCCN2CCOCC2)cc1 [pramoxine] (10 µM)	-0.0144	106% (inactive)
C/C(=C\C(=O)OCCCCCCCCC(=O)O)C[C@@H]1OC[C@H](C[C@@H]2O[C@H]2[C@@H](C)[C@H](C)O)[C@@H](O)[C@H]1O [mupirocin] (10 µM)	0.0465	110% (inactive)
CC(C)(C)c1ccc(CN2CCN(C(c3ccccc3)c3ccc(Cl)cc3)CC2)cc1 (configuration not stated) [buclizine] (10 µM)	0.307	90.5% (inactive)
Cc1ccc(NC(=O)c2ccc(CN3CC[C@H](N(C)C)C3)c(C(F)(F)F)c2)cc1Nc1nccc(-c2cncnc2)n1 [bafetinib] (0.833333 µM)	0.358	104% (inactive)

Reference: the supplement of paper PMC13380429
